Source: PubChem (National Center for Advancing Translational Sciences (NCATS))
In the library only some 7.3% were active in any assay of this set; here they are far more common.
HCMV inh – qHTS Assay for inhibitors of the human cytomegalovirus (HCMV); HFF cells, HCMV-luciferase reporter, 72 h; hits give low values; activity change, negative = inhibition, % at 57.5 µM; hit rate 4.5% among 410,000; AID 1259415, 2018; in the data active means activity change below about -60%; inconclusive means no clear call, values can overlap the other calls; inactive means above about -39%
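Cell-based, HFFs, 1000 cells/well, 16 h 37C; cpds in DMSO + HCMV-luc, MOI 1 PFU/cell; 72 h 37C; OneGlo luminescence after 5 min RT; norm. to buffer vs Salinomycin 10uM.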
HCV inh – qHTS Assay for Inhibitors of Hepatitis C Virus (HCV); Huh7.5.1 HCVcc-Cre infection, luciferase reporter, 44 h; hit rate 3.4% among 340,000; AID 651820, 2012; Potency, µM (doses to about 41.8 µM), hits mostly inhibitors
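Infectious HCV cell culture screen: compound-treated cells (1,000/well, pre-plated 4 h) are infected with HCVcc-Cre at roughly 0.5 moi and grown 44 h. Infection is quantified by luciferase signal after 15 min substrate incubation at room temperature.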
FMDV inh – High Throughput Screening for Foot and Mouth Disease Virus Antivirals. FMDV antiviral cell-based qHTS. Potency, µM (titrated, usually from 57.9 µM), hits mostly inhibitors. hit rate 1.2% among 410,000; calls by dose curve; tested in HEK293T cells; further: read-out not given here; nearly all actives have a fitted effect of over 45% in size
AmpC detergent – qHTS Inhibitors of AmpC Beta-Lactamase (assay with detergent); P00811; AmpC hydrolysis of nitrocefin, absorbance 480 nm, 0.01% Triton; AID 485294, 2010; hit rate 0.041% among 370,000; Potency, µM (titrated, usually from 114 µM), most hits filed as inhibitors; further: nearly all actives have a fitted effect of over 25% in size
Target sequence (P00811 whole entry, looked up): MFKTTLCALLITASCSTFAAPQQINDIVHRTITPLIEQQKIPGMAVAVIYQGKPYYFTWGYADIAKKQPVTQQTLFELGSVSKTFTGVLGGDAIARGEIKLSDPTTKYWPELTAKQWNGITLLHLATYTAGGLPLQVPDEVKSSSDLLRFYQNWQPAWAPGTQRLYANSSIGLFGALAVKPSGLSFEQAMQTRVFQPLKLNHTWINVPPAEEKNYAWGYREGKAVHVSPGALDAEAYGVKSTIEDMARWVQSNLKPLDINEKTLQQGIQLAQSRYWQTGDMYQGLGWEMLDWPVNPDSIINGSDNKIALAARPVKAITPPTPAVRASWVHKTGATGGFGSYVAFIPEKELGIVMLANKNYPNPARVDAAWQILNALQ
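AmpC (5.3 nM in the dispensed reagent) in 20 mM phosphate pH 7.0 with 0.01% (detergent screen) or 0.0001% Triton X-100 was preincubated with compounds for 15 min at room temperature. Nitrocefin was then added from an 800 uM solution, and hydrolysis was followed at 480 nm.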
AmpC inh no detg – qHTS Inhibitors of AmpC Beta-Lactamase (assay without detergent); Potency, µM (titrated, usually from 57.1 µM), usual class: inhibitors; hit rate 0.52% among 330,000; P00811; AmpC nitrocefin hydrolysis, absorbance 480 nm, 0.0001% Triton; further: nearly all actives have a fitted effect of over 20% in size
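20 mM phosphate pH 7.0 + 0.01% (detergent screen) or 0.0001% Triton X-100; 5.3 nM AmpC reagent; cpd preinc 15 min RT; nitrocefin (800 uM stock) to start; A480 q20 s × 4 min; Activity was normalised to no-enzyme and no-compound control wells.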
Large screens that a line does not name were inactive; ! = a repeat was not active. Unless noted, the call rests on the fitted dose curve; in most records, active means well fitted curve in the direction sought with a large enough effect; inconclusive means small, poorly fitted or top-dose-only effect, or another doubt; inactive means no such curve, though single readings can be large; an effect the other way counts as inactive or inconclusive.

COc1ccc(/C=N/NC(=O)c2ccccc2OCc2ccccc2)c(OC)c1	HCMV inh inconclusive, HCV inh 13µM
COC(=O)c1c(-c2ccc(C)cc2)csc1NC(=O)Cc1ccc(OC)c(OC)c1	HCMV inh -65, HCV inh inconclusive, FMDV inh inconclusive
C[C@H](NC(=O)c1cccc2ccccc12)C(O)c1nc2ccccc2[nH]1 (some centres undefined)	none (no result: HCV inh, FMDV inh, AmpC detergent, AmpC inh no detg)
O=C(CCS(=O)(=O)c1ccccc1)Nc1ncc([N+](=O)[O-])s1	HCMV inh inconclusive, AmpC detergent inconclusive
NC(=O)CC(NC(=O)c1ccc(Br)cc1)c1ccc(N2CCCCCCC2)c([N+](=O)[O-])c1 (centres undefined)	HCV inh inconclusive, AmpC detergent inconclusive
O=C(N1CCN(c2cccc(Cl)c2)CC1)C1(c2cccs2)CCOCC1	HCMV inh inconclusive, HCV inh inconclusive, FMDV inh 35µM
Cc1cccc2cc(CN(Cc3ccc(F)cc3)Cc3nnnn3C3CCCC3)c(=O)[nH]c12	AmpC detergent inconclusive (no result: FMDV inh)
CC(OC(=O)c1cc(S(=O)(=O)N2CCOCC2)ccc1F)C(=O)NC1CCCC1 (centres undefined)	none
CC1(c2ccccc2)CC(C)(C)N2C(=O)C3(C(C#N)=C(N)Oc4cc(O)ccc43)c3cccc1c32 (centres undefined)	FMDV inh inconclusive (no result: HCV inh)
CC(NC(=O)COC(=O)C1CSC2(C)CCC(=O)N12)C12CC3CC(CC(C3)C1)C2 (centres undefined)	none
COc1ccccc1CN1CCCC(n2cc(C(=O)N3CCCC3)nn2)C1 (centres undefined)	none (no result: HCMV inh, HCV inh, AmpC detergent, AmpC inh no detg)
O=C(O)c1cn(-c2ccccc2)nc1-c1ccncc1	AmpC detergent inconclusive
Cc1csc(NC(=O)NCC2CCCC(CNC(=O)Nc3nc(C)cs3)C2)n1 (centres undefined)	HCV inh inconclusive
O=C(C/C=N\OCc1ccc([N+](=O)[O-])cc1)Nc1ccc(Br)cc1	HCMV inh -66, AmpC inh no detg inconclusive
O=C(c1cc(-c2ccc(Cl)cc2)on1)N1CCN(c2ccc(F)cc2)CC1	AmpC detergent inconclusive
COc1cc(-c2noc(-c3ccco3)n2)cc(OC)c1OC	HCV inh 13µM, AmpC detergent inconclusive
CS(=O)(=O)Nc1cccc(NC(=O)c2ccc(-n3ccnc3)c3ccoc23)c1	HCMV inh -63 (no result: HCV inh, AmpC detergent, AmpC inh no detg)
CN(Cc1ccccc1)C(=O)c1ccc(NC(=O)Cc2ccc(NC(=O)C3CCCN(C(=O)CCc4ccccc4)C3)cc2)cc1 (centres undefined)	HCMV inh -67, HCV inh 2.2µM, FMDV inh inconclusive (no result: AmpC detergent, AmpC inh no detg)
Cc1cc(S(=O)(=O)NCCc2ccccc2)c(C)s1	HCMV inh -98, HCV inh inconclusive
CCc1cnc2c(c1SC(C(C)=O)C(=O)N(C)C)c(=O)n(C)c(=O)n2C (centres undefined)	none (no result: HCV inh, AmpC inh no detg)
O=C(CC1Nc2c3ccccc3nc(=S)n2C1=O)NC1CCCCC1 (centres undefined)	HCMV inh -64 (no result: HCV inh, FMDV inh)
CC(C)NC(=S)N=Nc1c(O)[nH]c2ccc([N+](=O)[O-])cc12	HCMV inh inconclusive, HCV inh 1.1µM, FMDV inh inconclusive
COc1ccc(OC)c(CN2CCN(Cc3ccc(OC)c(OC)c3OC)CC2)c1	none (no result: HCV inh, AmpC detergent, AmpC inh no detg)
CSc1ccc(/C=C/C(=O)OCC(=O)NCC2CCCO2)cc1 (centres undefined)	none
CN(C)CCCOc1ccc2c(c1)Sc1ccccc1CC2=O	HCV inh 10µM
CC(=O)c1ccc(N2CCN(C(=O)c3ccccc3SCC(=O)NCc3ccco3)CC2)c(F)c1	HCV inh 12.6µM, FMDV inh inconclusive (no result: AmpC detergent, AmpC inh no detg)
COc1ccc(C(O)(CC(C)C)C(CN2CCOCC2)c2ccccc2)cc1 (centres undefined)	HCMV inh -83, FMDV inh inconclusive
Cc1cc(C)cc(NC(=O)c2ncn(-c3ccccc3)n2)c1	none (no result: HCV inh, AmpC inh no detg)
CC(=O)c1cccc(NC(=O)CCNC(=O)c2cccc(C)c2)c1	none
CCc1cccc(C)c1NC(=O)CSc1nc2ccc(N3C(=O)c4ccccc4C3=O)cc2s1	none
COc1cccc(NC(=O)/C=C/c2ccccc2[N+](=O)[O-])c1	HCV inh inconclusive
Cc1cccc(NC(=O)c2cc(Cl)nc3ccccc23)n1	none
COc1cccc(NC(=O)CCC(=O)Nc2cc(OC)c(NC(=O)c3cccs3)cc2OC)c1	none
COC1=CC(=O)C=C(OC)C1=O	FMDV inh 28µM! (no result: AmpC detergent, AmpC inh no detg)
CCOC(=O)c1c(-c2ccc(C)cc2)csc1NC(=O)/C(C#N)=C/c1ccc(O)c(OC)c1	HCMV inh inconclusive, FMDV inh inconclusive, AmpC inh no detg 8.9µM
CNC(=O)COC(=O)c1ccccc1NC(=O)c1ccco1	HCMV inh -101
NC(=O)CSc1nc2cc(Cl)ccc2c(=O)n1C1CCCCC1	HCV inh 11µM
O=C(Cn1c(=O)nc(-c2ccccc2)c2cc(Cl)ccc21)NCCc1ccc(Cl)cc1	FMDV inh inconclusive (no result: HCV inh, AmpC inh no detg)
CCc1ccc(S(=O)(=O)c2c[nH]c3cc(OC)c(OC)cc3c2=O)cc1	none (no result: HCV inh, AmpC inh no detg)
Oc1ccc(C[C@@H](CN2CCC[C@@H]2CN2C(=S)NC[C@@H]2Cc2ccccc2)N2C[C@H](Cc3ccccc3)N(CCc3ccccc3)C2=S)cc1	none (no result: HCV inh, AmpC detergent, AmpC inh no detg)
Nc1c(C(=O)Nc2ccc(Cl)cc2)sc2nc3c(cc12)N1CCC3CC1	HCMV inh -86, FMDV inh inconclusive (no result: HCV inh, AmpC inh no detg)
Cc1cc(N2CCOCC2)c2c(N)c(Br)cc(C)c2n1	HCMV inh -81.9, HCV inh inconclusive, FMDV inh inconclusive, AmpC detergent inconclusive
COc1cc2cc(C(=O)N3CCN(Cc4ccc5c(c4)OCO5)CC3)[nH]c2cc1OC	HCMV inh -92, HCV inh inconclusive
Cc1cc(CN2CCN(c3ccccc3F)CC2)cs1	none (no result: HCV inh, AmpC inh no detg)
CC1CCCC(C)N1/N=C/c1ccc(Cl)cc1 (centres undefined)	HCV inh 11µM
CCC(C)NC(=O)C1c2ccccc2C(=O)N1Cc1ccc(F)cc1 (centres undefined)	none
COC(=O)c1sc2nc(C)nc(SCC(=O)Nc3sccc3C(N)=O)c2c1C	HCMV inh inconclusive, HCV inh 11µM, FMDV inh inconclusive
O=C(CN1CCN(C(C(=O)Nc2cc(C(F)(F)F)ccc2Cl)c2ccccc2)CC1)NC1CC1 (centres undefined)	HCV inh inconclusive, FMDV inh 40µM (no result: AmpC detergent, AmpC inh no detg)
COc1ccc2[nH]c(C)c(CCNC(=S)Nc3ccc(C)cc3)c2c1	HCMV inh -68, HCV inh inconclusive
CCOc1ccc(-c2cnc(NCc3ccc(C(F)(F)F)cc3)n2C)cc1	none (no result: HCV inh, AmpC inh no detg)
O=C(NC(CSCc1ccccc1)C(=O)N/N=C/c1ccc(O)cc1O)c1ccc([N+](=O)[O-])cc1 (centres undefined)	HCV inh 10µM
COc1ccc(O)c(C2Nc3ccccc3-n3c(-c4ccccc4)c4c(=O)n(C)c(=O)n(C)c4c32)c1 (centres undefined)	HCMV inh inconclusive, FMDV inh 40µM (no result: HCV inh, AmpC inh no detg)
Cc1nn(-c2ccccc2)c(N2CCCC2)c1/C=N/NC(=O)c1ccccc1O	HCV inh inconclusive
